Bioassay records (PubChem)
Statin myotox sup: protects C2C12 myotubes from simvastatin toxicity; ATP luminescence, 48 h; scaled: DMSO 0, geranylgeraniol control 100; rescue of ATP level, % at 7.49 µM; actives 0.78% (n = 330,000);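 active = mean ATP rescue above about 67%, or every replicate alone reaching that limit, limit read from the data, passing the limit was not always enough; inconclusive = no clear call, values can overlap the other calls; inactive = mean under the limit and some replicate under it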;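 note: myotubes were challenged with 10 µM simvastatin during compound exposure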
PglD inh: blocks C. jejuni PglD acetyltransferase activity | actives 0.098% (n = 360,000) | AID 602405 | purified PglD enzyme, DTNB colorimetric CoA detection | inhibition, % at 12.5 µM; in the data active = inhibition above about 16%, passing the limit was not always enough; inconclusive = no clear call, values can overlap the other calls
ARNT-TACC3 inh: disrupts binding between human ARNT and TACC3 | AlphaScreen His-ARNT PAS-B/GST-TACC3 binding, luminescence; TACC3 fragment carries E629A point mutation | Q9Y6A5 | actives 0.66% (n = 390,000) | inhibition, % at 9.99 µM;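 active = mean inhibition of replicates at least 50% and at least half of replicates each reaching 50%; inconclusive = half or more replicates reach 50% but mean below 50%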;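 note: 0% = complete ARNT plus TACC3 wells and 100% = ARNT alone without TACC3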
CFTR F508del cor: correctors of CFTR F508del function in bronchial epithelial cells; CFBE cells, YFP halide quenching; stimulated with forskolin plus potentiator P3; % fluorescence drop versus neutral controls; AID 720511; actives 0.36% (n = 350,000); activity (quench increase), % at 7.58 µM;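 active = mean added fluorescence quench of at least 8% versus neutral control, with both replicates also reaching 8%; inconclusive = only one of the mean or replicate conditions met; inactive = mean below 8% and not both replicates reaching 8%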;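 note: cells transiently co-express mutant CFTR-F508del with the halide-sensitive YFP; corrector assay measuring rescue of mutant channel to the surface after 24 h compound exposure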
PglD inh SP: confirmation of Campylobacter jejuni PglD acetyltransferase inhibitors | shares compounds with PglD inh | Purified C. jejuni PglD, DTNB absorbance 412 nm | inhibition, % at 20 µM | 320 tested, under 10 active | AID 743156;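 active = mean inhibition across replicates of at least 20% with every single replicate also at 20% or more; inconclusive = mean inhibition at least 20% but some replicate falls below 20%; inactive = mean inhibition under 20% and not all replicates reach it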;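 note: initial rate of CoA release by acetyl transfer from AcCoA to the UDP-4-amino sugar; 0% = median of neutral control wells and 100% = median of positive control wells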
* marks the source's active call; other numbers are inactive results; ? = inconclusive; / = no result given. The list is not random: actives were taken first. Their share in the collection is about 1.4%.

SMILES | Statin myotox sup | PglD inh | ARNT-TACC3 inh | CFTR F508del cor | PglD inh SP
O=C(COC(=O)c1ccc([N+](=O)[O-])s1)NC(=O)NCc1ccccc1 | 10 | 31* | / | 3 | 0
COCCNC(=O)[C@H]1[C@H](CO)[C@H]2Cn3c(ccc(-c4ccccc4OC)c3=O)[C@H]2N1C(=O)C1CCC1 | / | / | / | -1 | /
COc1ccc(-c2nc(-c3ccccn3)nc(N3CCN(C)CC3)c2C#N)cc1 | 12 | -6 | 19 | -3 | /
CO[C@H]1CN(C)C(=O)c2cc(NS(=O)(=O)CC(F)(F)F)ccc2OC[C@H](C)N(Cc2ccccn2)C[C@H]1C | 2 | 5 | 40 | 1 | /
CCOc1ccc(-c2nnc(-c3cccs3)o2)cc1 | 2 | 27* | -2 | / | 1
CO[C@@H]1CN(C)C(=O)c2cc(NC(=O)Nc3cccc(F)c3)ccc2OC[C@H](C)NC[C@H]1C | -10 | 3 | -2 | 1 | /
CC1CCC2(CC1)NC(=O)N(CC(=O)NCc1ccc(Cl)cc1)C2=O (configuration not stated) | -1 | 21* | -3 | 0 | 1
C[C@@H]1CN([C@@H](C)CO)C(=O)c2cc(NC(=O)NC3CCCCC3)ccc2O[C@H]1CN(C)Cc1ccncc1 | -3 | 1 | -2 | -3 | /
O=C(Cn1ncc2c3ccccc3n(Cc3ccccc3F)c2c1=O)NCC1CCCO1 (configuration not stated) | -4 | 5 | -8 | 2 | /
CCCCCn1c(=O)c(Cc2ccccc2)c(O)c2ccccc21 | 0 | 22* | 5 | / | 2
CCCNC(=O)Nc1ccc2c(c1)C(=O)N(C)C[C@@H](OC)[C@H](C)CN(S(C)(=O)=O)[C@H](C)CO2 | / | / | / | 0 | /
CC(C)(C)c1ccc(-c2nnc3sc(-c4ccncc4)nn23)cc1 | 20 | 24* | 0 | / | 2
COCCCNC(=O)c1cccc2c(-c3cccc(C(N)=O)c3)coc12 | 10 | 28* | / | -2 | -4
COc1ccc(N2CCN(CCC(O)c3ccc4ccccc4c3)CC2)cc1 (configuration not stated) | 16 | 29* | -1 | 1 | 1
Cc1ccc(NC(=O)CC2SC(=NCC3CCCO3)NC2=O)cc1Cl (configuration not stated) | 0 | / | 2 | / | /
Cc1ccc(S(=O)(=O)NCc2ccccc2)cc1C(=O)N1CCCCC1 | -5 | -5 | -3 | 0 | /
Cc1ccc(OCC(=O)N(C)CCc2ccccn2)cc1 | ? | 24* | 3 | / | -1
COc1ccc(N2CCN(/C(=N\S(=O)(=O)c3ccccc3)Nc3nc(C)cc(C)n3)CC2)cc1 | -9 | 26* | 3 | / | -5
C[C@H](C(=O)N(C)C[C@@H]1OCc2ccccc2-c2c(n(C)c3ccccc23)C(=O)N([C@@H](C)CO)C[C@@H]1C)c1ccccc1 | / | / | / | -1 | /
Cc1ccc(CCC(=O)Nc2ccc(N(C)C)cc2)o1 | -13 | 83* | 4 | 0 | -3
CCSC1=NCN(CCCC(=O)O)CN1 | 9 | 20* | -3 | / | -2
Cc1c(C(=O)Nc2ccccc2C(=O)N2CCCC2)cccc1[N+](=O)[O-] | / | 23* | 3 | 0 | 2
c1ccc(CNCCN2CCNCC2)nc1 | -12 | 30* | 66* | / | -50
Cn1c(C(=O)NCCC2=CCCCC2)cc2c(=O)n3ccccc3nc21 | -3 | 4 | -9 | / | /
C[C@@H]1CCCCO[C@H](CN(C)Cc2ccc3c(c2)OCO3)[C@@H](C)CN([C@H](C)CO)C(=O)c2cc(NC(=O)Cc3ccccc3)ccc2O1 | / | -2 | -1 | 0 | /
SMILES | Statin myotox sup | PglD inh | ARNT-TACC3 inh | CFTR F508del cor | PglD inh SP
c1csc(-c2ccc3nncn3c2)c1 | -4 | 36* | / | -1 | 0
CO[C@H]1CN(C)C(=O)c2cc(NC(=O)Nc3ccccc3F)ccc2OC[C@H](C)NC[C@H]1C | 7 | -2 | / | -1 | /
COCC(=O)NCCNc1nc2ccc(C)cc2cc1C | -4 | 41* | / | / | -3
COCC#Cc1cnc2c(c1)C(=O)N([C@H](C)CO)C[C@H](C)[C@H](CN(C)Cc1ccccc1F)O2 | 9 | -1 | 3 | 0 | /
O=C(C[C@H]1CC[C@H]2[C@@H](COC[C@@H](O)CN2Cc2cc(F)ccc2F)O1)N[C@@H]1CCN(Cc2ccccc2)C1 | 31 | -1 | -2 | -2 | /
CCn1cc(/C=N\NC(=O)c2ccc3c(c2)c(C)c(C)n3Cc2ccccc2)c(C)n1 | / | 32* | / | / | -5
CCN(CC)S(=O)(=O)c1ccc(S(=O)(=O)N2CCCC2C(=O)O)cc1 (configuration not stated) | 4 | 25* | -1 | -4 | 4
C[C@@H]1CN([C@@H](C)CO)C(=O)c2cccc(NC(=O)c3ccc(-c4nccs4)cc3)c2O[C@@H]1CN(C)S(=O)(=O)c1cn(C)cn1 | / | -1 | -3 | -3 | /
Cc1ccc(-n2cc(-c3ccccc3)c3c(=O)[nH]cnc32)cc1 | / | 45* | -9 | -6 | 1
COc1ccc(S(=O)(=O)N2CCCCC2)cc1NC(=S)Nc1ccccc1 | / | 23* | 1 | / | -2
CCCC#Cc1ccc2c(c1)[C@H]1[C@H](CCN1S(=O)(=O)c1ccc(F)cc1)[C@H](CO)N2C | 1 | -3 | 6 | 0 | /
O=C(Nc1ccc2c(c1)OCCO2)C1CCN(C(=O)c2ccc(Br)cc2)CC1 | 3 | 6 | 5 | / | /
O=C1OCCC1Sc1nnc(-c2ccc(Br)cc2)o1 (configuration not stated) | 4 | 34* | -3 | / | -3
O=C(O)c1ccc(/C=C2/SC(=S)N(Cc3ccccc3)C2=O)cc1 | 4 | 2 | -8 | 0 | /
Cn1cnc(S(=O)(=O)N2CC[C@@H]3[C@@H](CO)Nc4ccc(C#Cc5ccc(F)cc5)cc4[C@@H]32)c1 | / | / | / | 0 | /
COc1cccc(-c2csc(N3CCN(C(=O)Nc4ccc(F)cc4)CC3)n2)c1 | 8 | 1 | 5 | / | /
Cn1c2ccccc2c2nnc(SCC(N)=O)nc21 | -19 | 47* | -3 | -1 | 1
CCc1ccc(N=C2NC(=O)/C(=C/c3cc(Br)c(OCC(=O)O)c(OC)c3)S2)cc1 | -4 | 27* | -1 | 2 | 20*
COc1ccc(-c2cnnc(N/N=C/c3ccc(O)c(OC)c3)n2)cc1 | -14 | 26* | 19 | / | 6
COc1cc(C(=O)Nc2nnc(C(F)(F)F)s2)c([N+](=O)[O-])cc1OC | / | 43* | -3 | 1 | 2
COc1ccc(-c2nnc(SCC(=O)Nc3ccc(Cl)cc3)n2C)cc1 | 10 | -1 | -3 | -1 | /
Cc1ccc(C(=O)Nc2nnc(-c3ccco3)o2)cc1 | / | 5 | 29 | / | /
CC(=O)Nc1nc(C)c(S(N)(=O)=O)s1 | 21 | 24* | -1 | / | -6
COc1cccc(NC(=O)N(C)C[C@H]2Oc3ncc(/C=C/c4ccccc4)cc3C(=O)N([C@@H](C)CO)C[C@H]2C)c1 | 13 | -2 | 13 | 0 | /
O=C(NCCc1ccc(F)cc1)c1cc([N+](=O)[O-])ccc1N1CCOCC1 | 8 | -5 | 2 | 2 | /
O=S(=O)(Nc1ccc(Cl)cc1)c1cccc2nsnc12 | 10 | 21* | 5 | 1 | -5
